{"source": "paper PMC5540273", "about": "(PLoS ONE, 2017);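 further: KINOMEscan kinase panel screen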", "data": [{"test_system": "PAK2", "conditions": "concentration: 1 μM, replicates: in singlicate; n = 1", "units": {"%Inh": "%"}, "values": [{"molecule": "CCCNC(=O)Nc1ccc(Oc2ncnc3ccn(C)c23)cc1", "%Inh": 30}, {"molecule": "COc1ccc(Nc2nccc(N3CCC(NS(=O)(=O)c4ccc(NC(C)=O)cc4)C3)n2)cc1", "note": "(stereo not shown) [GSK1379729]", "%Inh": 0}, {"molecule": "COc1cc2ncn(-c3cc(OCc4ccncc4Br)c(C(N)=O)s3)c2cc1OC", "note": "[GW854278]", "%Inh": 14}, {"molecule": "CN1C(=O)C(Nc2cc(Cl)c(O)c(Cl)c2)=C(c2ccc(Cl)cc2)C1=O", "note": "[SB-404321]", "%Inh": 2}, {"molecule": "CCC(=O)c1c(-c2ccccc2)c2cc(Cl)ccc2c(=O)n1Cc1cc(S(C)(=O)=O)n(CC(F)F)n1", "%Inh": 0}, {"molecule": "O=C1NC(=O)C(c2ccccc2)=C1Nc1cccc(O)c1", "note": "[SB-390534]", "%Inh": 16}, {"molecule": "Cc1cccc(-c2cc(-c3c[nH]nc3-c3ccccn3)ccn2)c1", "note": "[GW679395]", "%Inh": 22}, {"molecule": "Nc1nc(N)c2nc(-c3ccccc3)[nH]c2n1", "note": "[SKF-12778]", "%Inh": 0}, {"molecule": "COc1ccc(-n2cnc3c(N)ncnc32)cc1", "note": "[SKF-97236]", "%Inh": 0}, {"molecule": "COc1cccc(-n2cnc3c(N)ncnc32)c1", "note": "[SKF-97416]", "%Inh": 53}, {"molecule": "FC(F)(F)c1ccc(-c2ncn(CCCN3CCOCC3)c2-c2ccncc2)cc1", "note": "[SB-217780]", "%Inh": 34}, {"molecule": "Cc1nnc(-c2ccc3ncn(-c4ccc(S(C)=O)cc4)c3c2)o1", "note": "(stereo not shown)", "%Inh": 14}, {"molecule": "COC(=O)c1c(-c2ccccc2)c2cc(Br)ccc2c(=O)n1Cc1ccc(NC(=O)CCC(=O)O)cc1", "%Inh": 17}, {"molecule": "Cl.c1ccc(Cn2cnc3cc(Nc4ncnc5ccccc45)ccc32)cc1", "note": "[GW272142]", "%Inh": 0}, {"molecule": "Cc1ccc(-c2ccc3c(ccc4sc5c(c43)NC[C@@H](C)N=C5N(C)C)n2)cn1", "%Inh": 0}, {"molecule": "CN1C(=O)C(Nc2ccccc2)=C(c2ccccc2)C1=O", "note": "[SB-300079]", "%Inh": 0}, {"molecule": "COc1cc2nccc(Nc3ccc(OCc4ccc(NC(C)=O)cc4)cc3)c2cc1OC.Cl", "note": "[GW440135]", "%Inh": 0}, {"molecule": "COc1cc2ncn(-c3cc(OCCCc4ccccc4)c(C(N)=O)s3)c2cc1OC", "note": "[GSK205189]", "%Inh": 26}, {"molecule": "Cc1nnc(-c2ccc(C)c(-c3ccc(C(=O)O)cc3)c2)o1", "note": "[GW608005]", "%Inh": 9}, {"molecule": "O=C(Nc1n[nH]c2cc(-c3ccccc3F)ccc12)C1CC1", "note": "[SB-733371]", "%Inh": 0}, {"molecule": "CCC(=O)c1c(-c2ccccc2)c2cc(Cl)ccc2c(=O)n1Cc1cc(C(=O)NC2CC2)n(C)n1", "%Inh": 16}, {"molecule": "CCC(=O)c1c(-c2ccccc2)c2cc(Cl)ccc2c(=O)n1Cc1ccc(C(=O)O)cc1", "%Inh": 0}]}]}
